High-throughput results as filed in PubChem.
Hits are enriched below; roughly 6.5% of the tested compounds scored in any of these assays.
Abs 340nm: absorbance at 340 nm | compound absorbance at 340 nm, fold over control | AID 708 | 65,000 tested, under 10 active | fold change at 10 µM;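 active = at 10 µM dose, initial 340 nm absorbance at least 2 fold that of control wells; inactive = change under 2 fold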;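 note: initial absorbance extrapolated from kinetic A340 decline of NADH oxidation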
Spn MK inh: S. pneumoniae mevalonate kinase inhibition; purified MK, PK/LDH-coupled NADH absorbance 340 nm; inhibition, % at 10 µM; 65,000 tested, 0.48% active;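 active = ranked among the strongest by inhibition in the single 10 µM screen, a fixed top-ranked set picked for dose follow-up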
PMK inhibit: blocks S. pneumoniae phosphomevalonate kinase; purified PMK, PK/LDH-coupled NADH absorbance 340 nm; inhibition, % at 10 µM; 65,000 tested, 0.49% active;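 active = top-ranked compounds by inhibition in the single 10 µM screen, taking a fixed number of the strongest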;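 note: 0% = full reaction with DMSO carrier and 100% = background rate without enzyme reaction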
Autofluor 339: intrinsic fluorescence of library compounds, ex339/em460 – biochemical, MLSMR library, data from DPM-DC assay, artefact control, profiling panel | fluorescence fold increase at 10 µM | compound autofluorescence, ex339/em460 nm, NADH buffer; active compounds read high; 1 = no-compound wells, NADH background | AID 709 | 65,000 tested, 5.5% active;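 active = at 10 µM, mean starting fluorescence two-fold or more over control wells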;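 note: signal is the first read of a kinetic run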
NADH coupling: inhibitors of enzymes used to reach an NAD/NADH endpoint | coupled PK/LDH NADH assays, four targets | IC50, µM (series often up to 10 µM), for inactives: at the top dose inhibition | 65,000 tested, 0.02% active | AID 774;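 active = single-dose screening hits from any of four coupled enzyme assays that gave an IC50 when retested across doses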;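 note: the DPM-DC format reads NADH fluorescence rather than 340 nm absorbance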
DPM-DC inhibit: inhibitors of Streptococcus pneumoniae diphosphomevalonate decarboxylase | purified DPM-DC, PK/LDH coupled NADH fluorescence | 65,000 tested, 0.49% active | calls only at 10 µM | AID 556;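 active = the 320 compounds with the highest percent inhibition in the single-dose primary screen, excluding strongly autofluorescent ones, cut at about 32% in these data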;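 note: kinetic rate of NADH fluorescence loss reporting ADP formed by the decarboxylase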
Starred values were filed as active, the others as inactive; i = inactive; . = no result shown; + = active, no number.

SMILES	Abs 340nm	Spn MK inh	PMK inhibit	Autofluor 339	NADH coupling	DPM-DC inhibit
Cc1oc2c(CN3CCOCC3)c(O)ccc2c(=O)c1-c1ccccc1	1.09	4.0	9.0	3.87*	7.0%	.
O=P(O)(CCc1ccncc1)CN1CCCCC1	1.03	7.0	6.0	1.08	7.0%	i
Cc1nc2c3c(-c4ccccc4)nc(N4CCOCC4)nc3nn2c(C)c1CCC(=O)O	1.09	0.0	11.0	3.69*	13.0%	i
COc1ccc(OC)c(C2C(C(N)=O)=C(C)Nc3nc(CCCO)nn32)c1 (stereo not given)	1.02	0.0	4.0	1.02	1.0%	i
O=C1C(Cl)=C(NCC2CCCO2)C(=O)N1Cc1ccccc1 (stereo not given)	1.01	7.0	13.0	0.57	22.0%	+
CCOC(=O)c1[nH]c2ccc(OC)cc2c1NC(=O)CN1CCN(c2ccccn2)CC1	1.02	0.0	41.0	1.97	25.0%	+
Cc1cc(C)n(-c2cc(-c3ccccc3)nc(C)n2)n1	1.04	10.0	4.0	1.07	5.0%	i
CCOC(=O)CSC1=Nc2ccccc2C2=NC(CC(=O)NCc3ccccc3)C(=O)N12 (stereo not given)	1.03	9.0	9.0	2.99*	10.0%	i
CCOC(=O)N1CCN(C(=O)c2cc3cc(Br)ccc3oc2=O)CC1	1.11	2.0	0.0	1.13	1.0%	i
Cc1cccn2c(=O)c3cc(C(=O)NCc4ccco4)c(=N)n(C(C)C)c3nc12	1.04	11.0	1.0	2.27*	6.0%	.
CCOC(=O)c1cnc(SCc2nc(N)nc(Nc3ccc(C)cc3)n2)nc1N	1.08	7.0	13.0	1.16	7.0%	i
O=C1OC(Nc2ccc(F)cc2F)c2ccccc21 (stereo not given)	1.01	2.0	15.0	1.03	6.0%	i
CCOC(=O)CC(=O)CSc1nc2c(cc1C#N)CCCCCC2	1.04	0.0	3.0	2.37*	2.0%	.
O=S(=O)(c1ccc(NCCc2c[nH]c3ccccc23)nc1)N1CCOCC1	1.03	6.0	3.0	1.12	3.0%	i
CC(C)C(=O)Nc1nnc(-c2ccccc2)o1	1.06	17.0	13.0	1.09	12.0%	i
COc1ccc2cc(CN(CCCN3CCOCC3)Cc3nnnn3C3CCCCC3)c(=O)[nH]c2c1	1.11	6.0	1.0	1.23	4.0%	i
COc1ccc(C2CC(c3cccc(C)c3)n3nc(N)nc3N2)cc1 (stereo not given)	1.08	6.0	15.0	0.14	40.0%	+
O=C(CSc1oc(-c2ccco2)nc1S(=O)(=O)c1ccc(Cl)cc1)NCC1CCCO1 (stereo not given)	0.98	8.0	10.0	1.06	6.0%	i
Cc1ccc(-c2c(C#N)c(N)nc3c2CCCCCC3)o1	0.92	2.0	6.0	2.2*	4.0%	.
N=c1c(C(=O)NCc2ccccc2)cc2c(=O)n3ccccc3nc2n1Cc1ccco1	1	0.0	0.0	1.85	6.0%	i
O=C(COC(=O)c1cc(S(=O)(=O)N2CCOCC2)cs1)c1ccccc1	0.97	0.0	5.0	1.07	4.0%	i
COCCNC(=O)C1CCCN(c2nn3c(=O)cc(C)nc3s2)C1 (stereo not given)	1	0.0	33.0*	1.03	11.0%	i
COCCNC(=O)c1c[nH]c2ccc(S(=O)(=O)N3CCC4(CC3)OCCO4)cc2c1=O	1.08	0.0	19.0	2.12*	10.0%	.
O=C(O)c1cc(-c2cccs2)nc2cc3c(cc12)OCCO3	1.11	11.0	0.0	2.15*	6.0%	.
CCC1CCCN1Cn1cnc2c([nH]c3ccc(OC)cc32)c1=O (stereo not given)	1	12.0	3.0	2.98*	2.0%	.
SMILES	Abs 340nm	Spn MK inh	PMK inhibit	Autofluor 339	NADH coupling	DPM-DC inhibit
COc1cc2cc(C(c3nnnn3C3CCCC3)N3CCCCC3)c(=O)[nH]c2cc1OC (stereo not given)	1.15	6.0	5.0	3.54*	6.0%	.
Cc1c2c(n3c(nc4ccccc43)c1C#N)N(Cc1ccccn1)CC2	0.98	0.0	19.0	4.94*	10.0%	.
Cc1ccccc1C(=O)Nc1cccc(NC(=O)Cn2cnc3c(=O)n(C)c(=O)n(C)c32)c1	1.03	9.0	3.0	1.08	5.0%	i
CC(CC(=O)O)NCC1COc2ccccc2O1 (stereo not given)	1.01	6.0	26.0*	1.1	11.0%	i
FC(F)(F)c1cccc(N2CCN(Cc3ccoc3)CC2)c1	1.08	50.0*	12.0	1.12	21.0%	i
Cc1ccc(OCC(=O)N(C)CCc2ccccn2)cc1	1.04	53.0*	6.0	1.1	20.0%	i
O=C(Nn1c(C2CC2)nc2ccccc2c1=O)c1ccco1	0.99	0.0	55.0*	1.03	6.0%	i
